Results reported in PubChem BioAssay (NCATS).
Inconclusive results are not listed. This is one part of the list. Calls of active or inactive are those of the source. Unless noted, the call rests on the fitted dose curve; in most records, active means well fitted curve in the direction sought with a large enough effect; inconclusive means small, poorly fitted or top-dose-only effect, or another doubt; inactive means no such curve, though single readings can be large; an effect the other way counts as inactive or inconclusive.

How the values were obtained:
[1] = target: Rap guanine nucleotide exchange factor 3 (Homo sapiens) (UniProt O95398); assay: Confirmatory qHTS for antagonist of cAMP-regulated guanine nucleotide exchange factor 3 (EPAC1) (AID 1645880); settings: EPAC1 Rap1B-BODIPY-GDP exchange, fluorescence; activity, negative = inhibition: at 115 µM (top of the series); further: nearly all actives have a fitted effect of over 55% in size; further: potency means the concentration at half of the fitted maximal effect;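 on activity, negative = inhibition: plate controls were DMSO only for no effect and full effect of the ATA control for full effect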
Outline: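 Released BODIPY-GDP fluoresces less than Rap1-bound BODIPY-GDP; the signal is followed at 480/540 nm at 5-min intervals over 30 min, after 5 min at room temperature. Reactions contain 100 nM EPAC1, 250 nM RAP1B-BODIPY-GDP and 50 uM GDP; results are normalized to ATA and DMSO.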

[2] = target: Rap guanine nucleotide exchange factor 3 (Homo sapiens) (UniProt O95398); assay: Confirmatory qHTS for agonist of cAMP-regulated guanine nucleotide exchange factor 3 (EPAC1) (AID 1645881); further: nearly all actives have a fitted effect of over 75% in size; further: potency means the concentration at half of the fitted maximal effect;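 on activation: EPAC1 catalysed release of BODIPY-GDP from Rap1B seen as fluorescence loss; 100% = effect of cAMP agonist control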
[3] = target: Rap guanine nucleotide exchange factor 4 (Homo sapiens) (UniProt Q8WZA2); assay: Confirmatory qHTS for agonist of cAMP-regulated guanine nucleotide exchange factor 4 (EPAC2) (AID 1645884);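 further: nucleotide exchange releases bodipy-GDP from Rap1 and this lowers its fluorescence; nearly all actives have a fitted effect of over 65% in size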; further: potency means the concentration at half of the fitted maximal effect; on activation: on the % scale 0 is the no-effect control and ±100 the full control effect
[4] = target: Rap guanine nucleotide exchange factor 3 (Homo sapiens) (UniProt O95398); assay: Counterscreen qHTS for antagonist of cAMP-regulated guanine nucleotide exchange factor 3 (EPAC1) (AID 1645888); further: potency means the concentration at half of the fitted maximal effect; on activity change, negative = inhibition: % of control where 0% means no effect
Outline: (§1)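 Rap1B–BODIPY-GDP (250 nM) with 50 uM GDP; compounds pin-transferred to 9.74 nM–152 uM final (activator) or from 7.32 nM upwards (inhibitor). Fluorescence Ex/Em 480/540 nm read at 5 and 30 min, then after adding cAMP or buffer, at room temperature.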

[5] = target: Rap guanine nucleotide exchange factor 3 (Homo sapiens) (UniProt O95398); assay: Counterscreen qHTS for agonist of cAMP-regulated guanine nucleotide exchange factor 3 (EPAC1) (AID 1645889); further: nearly all actives have a fitted effect of over 40% in size; further: potency means the concentration at half of the fitted maximal effect; on activation: % of control where 0% means no effect
Outline: as §1

[6] = target: Tumor susceptibility gene 101 protein (Homo sapiens) (UniProt Q99816); assay: qHTS Assay for Iinhibitors of HIV-1 Budding by Blocking the Interaction of PTAP/TSG101: Hit Validation (AID 651600); further: potency means the concentration at half of the fitted maximal effect; nearly all actives have a fitted effect of over 70% in size
Outline: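 Displacement of a FITC-labeled PTAP-motif peptide (50 nM) from the Tsg101 binding domain (10 uM) was monitored by fluorescence polarization after a 20 min room-temperature incubation.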

[7] = qHTS for Inhibitors of the vitamin D receptor (VDR): Hit Validation using a Texas Red Assay (AID 602201); further: potency means the concentration at half of the fitted maximal effect
Outline: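 Fluorescence polarization with 1.5 uM VDR-LBD, LG19078 and 7 nM Texas Red (final). After 2 hours at ambient temperature, read at Ex 595 nm/Em 615 nm.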

[8] = target: Phosphoglycerate kinase, glycosomal (Trypanosoma brucei brucei) (UniProt P07378); assay: qHTS for inhibitors of Phosphogylcerate Kinase: Hit Validation Screen (AID 686980); settings: TbPGK coupled GAPDH assay, Kinase-Glo luminescence; further: potency means the concentration at half of the fitted maximal effect; nearly all actives have a fitted effect of over 65% in size
Outline: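 Recombinant glycosomal PGK reaction used 1,3-bisphosphoglycerate generated in-well by GAPDH (100nM final) in 100mM TEA pH 7.6, 5mM MgCl2, 0.01% Tween-20. After 60 minutes at room temperature, ATP was read by Kinase-Glo Plus luminescence end-point.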

[9] = target: DNA polymerase iota (Homo sapiens) (UniProt Q9UNA4); assay: qHTS for Inhibitors of Polymerase Iota: Confirmatory Assay for Cherry-picked Compounds (AID 720496); settings: Pol iota primer extension, TAMRA/BHQ fluorescence; further: potency means the concentration at half of the fitted maximal effect
Outline: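 Using TAMRA dequenching as read-out, activity of 10 nM human Pol iota on 50 nM (final) primer/reporter/template substrate was tracked from 0 to 10 min, following a 15 min room-temperature compound preincubation.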

[10] = target: Bifunctional 3'-5' exonuclease/ATP-dependent helicase WRN (Homo sapiens) (UniProt Q14191); assay: qHTS for Inhibitors of WRN Helicase: Confirmatory Assay for Cherry-picked Compounds. (AID 720497); settings: WRN helicase DNA unwinding, fluorescence kinetic; further: potency means the concentration at half of the fitted maximal effect; nearly all actives have a fitted effect of over 65% in size
Outline: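 Helicase activity is tracked as a kinetic fluorescence signal (excitation 525 nm, emission 598 nm) after 100 nM forked duplex DNA and 2 mM ATP are added to 20 nM WRN that has been preincubated 15 min with compound at room temperature.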

[11] = target: DNA polymerase kappa (Homo sapiens) (UniProt Q9UBT6); assay: qHTS for Inhibitors of Polymerase Kappa: Confirmatory Assay for Cherry-picked Compounds (AID 720501); settings: purified Pol-kappa, fluorescent strand-displacement substrate; further: potency means the concentration at half of the fitted maximal effect
Outline: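 10 nM human Pol-kappa was preincubated with compound 15 min at room temperature, then 50 nM (final) primer/template substrate with TAMRA-labeled reporter strand and BHQ-2-labeled template added. Fluorescence (Ex 525, Em 598 nm) read at 0 and 10 min.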

[12] = target: DNA polymerase eta (Homo sapiens) (UniProt Q9Y253); assay: qHTS for Inhibitors of Polymerase Eta: Confirmatory Assay for Cherry-picked Compounds (AID 720502); settings: Pol eta primer extension, TAMRA/BHQ fluorescence, 10 min; further: potency means the concentration at half of the fitted maximal effect
Outline: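 Quenched-fluorescence replication assay: 10 nM Pol eta, 50 nM substrate final, 15 min compound preincubation at room temperature, 10 min kinetic reaction read at 525/598 nm.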

[13] = target: RecQ-like DNA helicase BLM (Homo sapiens) (UniProt P54132); assay: qHTS for Inhibitors of WRN Helicase: BLM Helicase Counterscreen for WRN Inhibitors (AID 720503); settings: Recombinant BLM helicase DNA unwinding, red fluorescence; further: potency means the concentration at half of the fitted maximal effect; nearly all actives have a fitted effect of over 60% in size
Outline: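 Steps: compounds added to 1 nM BLM in pH 8.0 Tris buffer with 2 mM MgCl2; 15 min room-temperature incubation; substrates added (100 nM DNA, 2 mM ATP final); discontinuous kinetic fluorescence measurement, reads spaced 15 min.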

[14] = AP1 Signaling Pathway (AID 357; active means well fitted curve in either direction with a large enough effect, not every such curve was filed as active;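 further: ME-180 reporter cells stimulated with EGF at its EC50 level; on the % scale 0 is the no-effect control and ±100 the full control effect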); settings: ME-180 (cervical carcinoma) AP-1-bla reporter, EGF-induced, beta-lactamase ratio, 5 h; at 7.69 µM (top of the series) unless noted
Outline: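 Beta-lactamase reporter under AP-1 response element, ME-180 background. Stimulus: EC50 EGF. Compound exposure 5 h, 37 °C. Detection: CCF4, 2.5 h RT, 460/530 nm. Values: AC50 from titration.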

[15] = NFAT Signaling Pathway (AID 444; active means well fitted curve in either direction with a large enough effect, not every such curve was filed as active;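 further: carbachol stimulus at about its EC50 of 1 µM final; on the % scale 0 is the no-effect control and ±100 the full control effect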); settings: Jurkat NFAT-bla M1, carbachol, beta-lactamase ratio, 5 h; at 7.69 µM (top of the series) unless noted
Outline: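 Jurkat cells with NFAT-driven β-lactamase reporter and co-expressed M1 receptor, stimulated with carbachol (final 1 uM, ~EC50), compound titration, 5 h at 37 °C. CCF4 loaded 1 h at RT; 460/530 nm ratio gave %activity and AC50.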

[16] = Stat Signaling Pathway (AID 446; active means well fitted curve in either direction with a large enough effect, not every such curve was filed as active;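 further: ME-180 cervical cancer cells given 40 pM IL-6 alongside compound; SIE-controlled beta-lactamase reporter measured as 460/530 nm FRET emission ratio; on the % scale 0 is the no-effect control and ±100 the full control effect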)
Outline: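 Overnight-plated ME-180 cells bearing a STAT Inducible Element beta-lactamase reporter; 5 h co-exposure to compound and 40 pM IL-6; values normalized to 300 pM IL-6 and 125 nM JAK inhibitor controls.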

[17] = target: Glucocorticoid receptor (Homo sapiens) (UniProt P04150); assay: GR-GFP Redistribution (AID 450;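 active means compounds whose dose series gives a full or clear partial fitted curve of increased nuclear translocation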; further: potency means the concentration at half of the fitted maximal effect); settings: U2OS GR-GFP nuclear translocation, laser cytometry, 2 h
[18] = qHTS for Inhibitors of Ubiquitin-specific Protease USP2a Using CHOP2 as the Reporter: K633 Counterscreen (AID 652168); further: % of control where 0% means no effect
Outline: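 Detection-system control: fluorescence of K48-linked DiUb-4IQF substrate (100 nM as added) tracked over time, Ex 525/Em 598, with pinned compounds and no enzyme, in pH 8 Tris buffer containing beta-mercaptoethanol and 0.05% Chaps.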

[19] = qHTS for Inhibitors of Ubiquitin-specific Protease USP2a Using CHOP2 as the Reporter: Cytotox Assay (AID 652170);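 further: HCT116 human colon cancer cells at 600 per well; plate controls were DMSO-treated cells for no effect and wells without cells for full effect; nearly all actives have a fitted effect of over 70% in size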
Outline: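 Cytotoxicity read as ATP luminescence (CellTiter-Glo) after 72 hr compound treatment at 37 deg C. Cells: HCT116, 600/well in DMEM plus 10% FBS. Normalization between DMSO-treated cells and cell-free wells.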

[20] = target: Ubiquitin carboxyl-terminal hydrolase 2 (Homo sapiens) (UniProt O75604); assay: qHTS for Inhibitors of Ubiquitin-specific Protease USP2a Using CHOP2 as the Reporter: K484 Substrate (AID 652173); settings: USP2 cleavage of DiUb K48 IQF substrate, fluorescence;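 further: cleavage of internally quenched K48 di-ubiquitin substrate measured as rising fluorescence over time; potency means the concentration at half of the fitted maximal effect; nearly all actives have a fitted effect of over 70% in size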
Outline: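 Kinetic fluorescence (Ex 525/Em 598) tracked cleavage of an internally quenched K48 di-ubiquitin substrate, added as a 100 nM solution. The enzyme was added as a 5 nM USP2 solution before compound pinning, with no-enzyme controls. Buffer: Tris pH 8, beta-mercaptoethanol, CHAPS.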

Rap guanine nucleotide exchange factor 4 (Homo sapiens), sequence (Q8WZA2 whole entry, looked up): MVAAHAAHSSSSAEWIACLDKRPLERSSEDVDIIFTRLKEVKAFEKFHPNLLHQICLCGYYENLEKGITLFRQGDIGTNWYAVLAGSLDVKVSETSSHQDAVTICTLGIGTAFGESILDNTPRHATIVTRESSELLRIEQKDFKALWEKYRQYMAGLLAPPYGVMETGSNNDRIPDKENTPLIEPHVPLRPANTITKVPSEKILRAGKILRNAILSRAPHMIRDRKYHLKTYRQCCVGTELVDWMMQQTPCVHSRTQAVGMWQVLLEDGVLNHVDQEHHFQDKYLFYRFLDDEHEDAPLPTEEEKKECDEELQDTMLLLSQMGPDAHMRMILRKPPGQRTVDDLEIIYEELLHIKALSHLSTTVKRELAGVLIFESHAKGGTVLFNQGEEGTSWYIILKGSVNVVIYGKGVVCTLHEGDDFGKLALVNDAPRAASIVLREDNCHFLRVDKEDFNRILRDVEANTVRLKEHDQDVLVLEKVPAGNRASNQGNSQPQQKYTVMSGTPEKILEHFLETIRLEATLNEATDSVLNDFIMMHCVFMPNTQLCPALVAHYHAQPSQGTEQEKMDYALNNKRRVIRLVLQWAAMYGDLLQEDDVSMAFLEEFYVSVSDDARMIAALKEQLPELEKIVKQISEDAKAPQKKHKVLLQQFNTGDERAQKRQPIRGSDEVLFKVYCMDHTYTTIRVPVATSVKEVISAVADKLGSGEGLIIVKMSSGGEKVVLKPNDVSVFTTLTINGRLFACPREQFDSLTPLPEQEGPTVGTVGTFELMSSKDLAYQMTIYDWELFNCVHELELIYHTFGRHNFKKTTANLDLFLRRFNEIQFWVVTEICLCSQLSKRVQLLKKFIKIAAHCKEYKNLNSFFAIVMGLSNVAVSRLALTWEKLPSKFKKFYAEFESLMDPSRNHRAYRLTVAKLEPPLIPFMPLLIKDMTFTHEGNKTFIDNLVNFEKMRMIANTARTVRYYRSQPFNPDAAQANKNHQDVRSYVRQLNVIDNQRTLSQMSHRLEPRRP
Rap guanine nucleotide exchange factor 3 (Homo sapiens), sequence (O95398 whole entry, looked up): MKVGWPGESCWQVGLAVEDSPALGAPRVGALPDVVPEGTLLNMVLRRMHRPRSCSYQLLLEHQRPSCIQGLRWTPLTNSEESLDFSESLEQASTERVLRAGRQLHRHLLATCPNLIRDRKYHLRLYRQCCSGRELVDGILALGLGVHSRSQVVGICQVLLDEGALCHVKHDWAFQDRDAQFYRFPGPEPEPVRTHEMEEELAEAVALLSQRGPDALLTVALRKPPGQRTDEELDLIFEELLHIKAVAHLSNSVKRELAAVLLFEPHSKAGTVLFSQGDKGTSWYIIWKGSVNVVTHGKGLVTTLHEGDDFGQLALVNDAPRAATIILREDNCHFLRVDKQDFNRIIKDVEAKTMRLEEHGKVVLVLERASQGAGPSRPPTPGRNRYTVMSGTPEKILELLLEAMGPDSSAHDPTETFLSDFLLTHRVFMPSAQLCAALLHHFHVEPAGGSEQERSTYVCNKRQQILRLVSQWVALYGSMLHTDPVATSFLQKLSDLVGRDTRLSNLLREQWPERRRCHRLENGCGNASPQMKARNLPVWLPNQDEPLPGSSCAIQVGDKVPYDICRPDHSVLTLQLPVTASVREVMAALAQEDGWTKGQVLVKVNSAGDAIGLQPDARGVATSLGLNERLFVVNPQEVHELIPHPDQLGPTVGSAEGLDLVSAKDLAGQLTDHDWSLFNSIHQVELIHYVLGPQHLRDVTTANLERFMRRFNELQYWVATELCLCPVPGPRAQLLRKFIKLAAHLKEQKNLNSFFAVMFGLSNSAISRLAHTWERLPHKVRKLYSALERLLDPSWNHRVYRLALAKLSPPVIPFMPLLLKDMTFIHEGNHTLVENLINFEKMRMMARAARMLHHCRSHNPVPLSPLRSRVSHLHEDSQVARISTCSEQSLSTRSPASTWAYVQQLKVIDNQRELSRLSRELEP
DNA polymerase eta (Homo sapiens), sequence (Q9Y253 whole entry, looked up): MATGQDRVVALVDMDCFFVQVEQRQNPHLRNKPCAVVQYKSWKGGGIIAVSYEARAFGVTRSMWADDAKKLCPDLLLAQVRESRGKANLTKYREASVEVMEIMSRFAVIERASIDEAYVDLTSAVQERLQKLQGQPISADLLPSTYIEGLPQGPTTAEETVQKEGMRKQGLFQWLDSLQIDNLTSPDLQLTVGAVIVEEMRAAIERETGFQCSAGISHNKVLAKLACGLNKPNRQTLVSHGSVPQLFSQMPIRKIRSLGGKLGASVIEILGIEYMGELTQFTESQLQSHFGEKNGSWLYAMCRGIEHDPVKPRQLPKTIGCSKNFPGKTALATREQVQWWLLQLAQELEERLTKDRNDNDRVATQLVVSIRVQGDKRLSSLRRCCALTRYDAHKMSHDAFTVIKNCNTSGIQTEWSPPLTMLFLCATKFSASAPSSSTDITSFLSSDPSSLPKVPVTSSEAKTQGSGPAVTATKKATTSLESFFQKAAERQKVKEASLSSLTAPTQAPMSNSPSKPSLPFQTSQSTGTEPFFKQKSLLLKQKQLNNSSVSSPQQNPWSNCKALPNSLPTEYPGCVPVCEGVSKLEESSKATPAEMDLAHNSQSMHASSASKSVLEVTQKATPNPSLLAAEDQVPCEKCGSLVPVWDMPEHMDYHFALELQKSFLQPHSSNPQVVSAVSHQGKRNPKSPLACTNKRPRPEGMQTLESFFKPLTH
Glucocorticoid receptor (Homo sapiens), sequence (P04150 whole entry, looked up): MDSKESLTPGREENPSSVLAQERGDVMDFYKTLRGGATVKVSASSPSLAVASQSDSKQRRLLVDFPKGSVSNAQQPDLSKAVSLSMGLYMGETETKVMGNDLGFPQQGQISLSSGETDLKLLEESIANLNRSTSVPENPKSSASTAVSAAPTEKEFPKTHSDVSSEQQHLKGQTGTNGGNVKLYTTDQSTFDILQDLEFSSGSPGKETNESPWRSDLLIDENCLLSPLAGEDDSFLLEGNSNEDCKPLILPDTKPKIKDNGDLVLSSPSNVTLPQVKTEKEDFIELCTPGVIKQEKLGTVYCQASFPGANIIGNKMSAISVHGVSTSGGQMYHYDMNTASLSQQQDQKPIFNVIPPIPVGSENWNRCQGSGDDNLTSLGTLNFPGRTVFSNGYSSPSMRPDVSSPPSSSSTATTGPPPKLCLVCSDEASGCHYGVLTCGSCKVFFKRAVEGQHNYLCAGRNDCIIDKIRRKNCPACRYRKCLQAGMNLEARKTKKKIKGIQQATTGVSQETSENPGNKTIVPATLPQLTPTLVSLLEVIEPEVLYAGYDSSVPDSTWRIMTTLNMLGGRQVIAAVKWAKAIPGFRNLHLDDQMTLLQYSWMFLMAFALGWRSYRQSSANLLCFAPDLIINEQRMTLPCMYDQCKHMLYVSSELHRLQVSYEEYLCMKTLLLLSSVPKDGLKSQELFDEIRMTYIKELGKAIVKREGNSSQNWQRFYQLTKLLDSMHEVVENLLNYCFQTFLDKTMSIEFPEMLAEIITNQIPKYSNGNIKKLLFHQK
Phosphoglycerate kinase, glycosomal (Trypanosoma brucei brucei), sequence (P07378 whole entry, looked up): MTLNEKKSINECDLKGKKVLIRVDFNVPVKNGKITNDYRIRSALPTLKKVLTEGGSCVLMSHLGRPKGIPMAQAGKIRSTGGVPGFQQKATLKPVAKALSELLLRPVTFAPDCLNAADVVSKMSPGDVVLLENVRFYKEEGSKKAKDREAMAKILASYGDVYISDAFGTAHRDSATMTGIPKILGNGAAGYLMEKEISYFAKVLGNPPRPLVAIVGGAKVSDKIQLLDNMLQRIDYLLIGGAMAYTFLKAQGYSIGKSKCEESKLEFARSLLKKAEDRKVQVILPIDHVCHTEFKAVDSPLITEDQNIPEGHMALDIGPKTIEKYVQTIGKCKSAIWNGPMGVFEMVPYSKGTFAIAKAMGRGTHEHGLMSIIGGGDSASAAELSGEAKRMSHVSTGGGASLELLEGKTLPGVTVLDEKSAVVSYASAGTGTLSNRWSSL
DNA polymerase iota (Homo sapiens), sequence (Q9UNA4 whole entry, looked up): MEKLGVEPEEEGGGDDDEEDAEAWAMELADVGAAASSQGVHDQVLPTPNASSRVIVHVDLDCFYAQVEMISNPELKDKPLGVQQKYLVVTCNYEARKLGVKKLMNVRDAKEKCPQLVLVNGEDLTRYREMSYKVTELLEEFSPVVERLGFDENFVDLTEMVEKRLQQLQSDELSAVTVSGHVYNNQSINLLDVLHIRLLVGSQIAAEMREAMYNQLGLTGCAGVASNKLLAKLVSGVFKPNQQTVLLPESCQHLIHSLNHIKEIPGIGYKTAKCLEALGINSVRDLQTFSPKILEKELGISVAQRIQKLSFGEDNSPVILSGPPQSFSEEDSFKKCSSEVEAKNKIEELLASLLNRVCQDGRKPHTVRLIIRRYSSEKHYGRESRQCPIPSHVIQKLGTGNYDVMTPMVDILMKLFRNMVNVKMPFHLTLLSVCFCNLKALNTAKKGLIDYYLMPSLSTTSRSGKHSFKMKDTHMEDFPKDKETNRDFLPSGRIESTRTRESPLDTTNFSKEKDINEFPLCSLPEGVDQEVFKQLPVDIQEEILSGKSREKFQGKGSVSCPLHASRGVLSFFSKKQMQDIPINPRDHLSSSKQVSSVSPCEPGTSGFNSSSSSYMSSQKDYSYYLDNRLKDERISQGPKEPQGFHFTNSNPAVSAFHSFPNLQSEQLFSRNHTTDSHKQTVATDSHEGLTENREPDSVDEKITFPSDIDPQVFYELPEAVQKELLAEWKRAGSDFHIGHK
Tumor susceptibility gene 101 protein (Homo sapiens), sequence (Q99816 whole entry, looked up, the tested form may be a part): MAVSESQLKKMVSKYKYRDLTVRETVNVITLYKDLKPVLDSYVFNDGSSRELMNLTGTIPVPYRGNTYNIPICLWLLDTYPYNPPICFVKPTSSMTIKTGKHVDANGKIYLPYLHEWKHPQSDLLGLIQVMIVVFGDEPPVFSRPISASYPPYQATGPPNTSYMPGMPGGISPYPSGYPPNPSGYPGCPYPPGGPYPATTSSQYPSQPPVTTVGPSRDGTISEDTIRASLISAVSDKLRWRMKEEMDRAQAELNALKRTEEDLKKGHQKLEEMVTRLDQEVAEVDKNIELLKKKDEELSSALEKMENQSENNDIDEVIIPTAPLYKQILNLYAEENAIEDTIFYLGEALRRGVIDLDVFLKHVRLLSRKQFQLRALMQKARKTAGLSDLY

Cc1onc(-c2ccccc2)c1C(=O)N1CCc2ccccc21
inactive: Potency [1] | Potency [2] | activation [3] 1.91% [at 17.1 µM, percent relative to cAMP agonist control] | activity change, negative = inhibition [4] -17.7% [at 30.8 µM] | activation [5] 18.4% [at 30.8 µM]

Cc1ccc(C)c(Cn2cnc3ccccc3c2=O)c1
inactive: Potency [1] | Potency [2] | Potency [3] | Potency [4] | Potency [5]

Cc1ccc(N(C(=O)c2ccccc2Cl)C2=NC(C)CS2)c(C)c1 (stereo unspecified)
inactive: Potency [1] | Potency [2] | activation [3] 5.24% [at 17.1 µM, percent relative to cAMP agonist control] | activity change, negative = inhibition [4] -24.5% [at 30.8 µM] | activation [5] 26.9% [at 30.8 µM]

Cc1ccc(Cl)cc1N1CCN(C(=O)c2cccc3c(=O)c(C)c(-c4ccccc4)oc23)CC1
inactive: Potency [1] | Potency [2] | activation [3] 13% [at 17.1 µM, percent relative to cAMP agonist control] | activity change, negative = inhibition [4] -10.3% [at 30.8 µM] | activation [5] 25.9% [at 30.8 µM]

COC(=O)/N=C(/Cc1ccc(OC)cc1)c1ccc(OC)cc1
inactive: Potency [1] | Potency [2] | Potency [3] | Potency [5]

COc1ccc(OC)c(/C=C/c2ccnc3ccccc23)c1
inactive: Potency [1] | Potency [2] | activation [3] 0% [at 17.1 µM, percent relative to cAMP agonist control] | activation [5] 14.1% [at 30.8 µM]

O=c1cc2oc3cc(O)c(O)cc3c(-c3ccccc3[N+](=O)[O-])c-2cc1O
active: Potency [1] 10.7 µM
inactive: Potency [2] | Potency [3] | Potency [5]

Oc1[nH]c2ccc(Br)cc2c1N=Nc1ccc(F)cc1
active: Potency [6] 10.3 µM | Potency [1] 84.9 µM | Potency [4] 70.8 µM
inactive: Potency [2] | Potency [3] | Potency [5]

Cc1cc(C)c2nc(N3C(=O)C(O)=C(C(=O)c4ccco4)C3c3cccc(O)c3)sc2c1 (stereo unspecified)
inactive: Potency [2] | Potency [3] | Potency [5]
active: Potency [1] 26.9 µM

CCOCCCn1c(=N)c(S(=O)(=O)c2ccccc2)cc2c(=O)n3cc(C)ccc3nc21
inactive: Potency [1] | Potency [2] | Potency [3] | Potency [5]

O=C(NCc1ccc(F)cc1)c1cccc2c1C(=O)c1ccc(N3CCOCC3)cc1S2(=O)=O
inactive: Potency [1]
active: Potency [2] 56.2 µM | Potency [3] 89.1 µM | Potency [5] 56.2 µM

O=C1ON=C(c2ccccc2)/C1=C/c1ccc(-c2ccccc2[N+](=O)[O-])o1
inactive: Potency [2] | Potency [3] | Potency [4]
active: Potency [7] 4.47 µM | Potency [1] 37.9 µM

Cc1cccc(Cn2c(C)nc3c(N)c(C)c(C)cc32)c1
inactive: Potency [1] | Potency [2] | Potency [3] | Potency [5]

Cc1oc2c(c1C(=O)c1ccccc1)C(=O)C(=O)c1ccccc1-2
inactive: Potency [2] | Potency [3] | Potency [4]
active: Potency [7] 3.98 µM | Potency [1] 42.6 µM

COc1ccc(C2CC2/C(=N/O)c2ccccn2)cc1 (stereo unspecified)
inactive: Potency [1] | Potency [2] | Potency [3] | Potency [5]

CN(C)c1ccc2nc3c(=O)[nH]c(=O)nc-3n(CC(O)C(O)C(O)CO)c2c1 (stereo unspecified)
inactive: Potency [1] | Potency [2] | activation [3] -84.9% [at 17.1 µM, percent relative to cAMP agonist control]
active: Potency [5] 11.2 µM

COc1ccc(NS(=O)(=O)c2cc(N)ccc2N2CCCCC2)cc1
inactive: Potency [1] | Potency [2] | Potency [3] | Potency [5]

COC(=O)c1cc(C(=O)OC)n(Cc2ccc(F)cc2)c1C
inactive: Potency [1] | Potency [2] | Potency [3] | Potency [5]

CN(C)c1ccccc1-c1cc(NC=O)c2ncc(-c3cccc(C(F)(F)F)c3)n2c1
active: Potency [1] 47.8 µM
inactive: Potency [2] | Potency [3] | Potency [5]

O=C(c1ccco1)N1N=C2CCCCCC2C1(O)C(F)(F)F (stereo unspecified)
inactive: Potency [1] | Potency [2] | Potency [3] | Potency [5]

O=C(CN1CCCCC1)Nc1cc(Cl)ccc1Oc1ccccc1
inactive: Potency [1] | Potency [2] | Potency [3] | Potency [5]

O=c1ccc2c(-c3ccccc3S(=O)(=O)O)c3ccc(O)c(O)c3oc-2c1O
inactive: Potency [2] | activation [3] -12% [at 17.1 µM, percent relative to cAMP agonist control] | activity change, negative = inhibition [4] -28.7% [at 30.8 µM] | activation [5] -15.5% [at 30.8 µM]
active: Potency [8] 0.366 µM | Potency [9] 0.597 µM | Potency [10] 0.541 µM | Potency [11] 1.06 µM | Potency [12] 1.07 µM | Potency [13] 0.136 µM | Potency [1] 7.94 µM

O=C(/C=N/O)NCCCN1CCOCC1
inactive: activity change, negative = inhibition [14] -1.51% [at 17.2 µM] | activity change, negative = inhibition [15] 14.3% [at 17.2 µM] | outcome [16] | Potency [17] > 20.6 µM | Potency [1] | Potency [2] | Potency [3] | Potency [4]

COc1ccc(/C=C2/C(=O)N(CC3CCCO3)C(=S)N2C)c(OC)c1 (stereo unspecified)
active: Potency [1] 84.9 µM
inactive: Potency [2] | Potency [3] | Potency [5]

Cc1cc(NS(=O)(=O)c2ccc(Nc3nc(-c4ccc(C)c(C)c4)cs3)cc2)no1
inactive: outcome [18] | outcome [19] | Potency [2] | Potency [3] | Potency [4]
active: Potency [20] 27.3 µM | Potency [1] 75.7 µM

Cc1ccc(NS(=O)(=O)c2cccs2)cc1S(=O)(=O)N1CCCCCC1
inactive: Potency [1] | Potency [2] | Potency [3] | Potency [5]
